Entries with a potency or affinity are not part of this list. Results filed as inconclusive are left out. A number with no mark means an inactive call.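 The calls were made as follows: active = luminescence drop in HepG2 cells whose fitted half-effect dose is at most twice the top valid dose; inconclusive = flat curve with 30 to 70% signal loss, or unreliable fit; inactive = the rest.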

This assay in a line: HepG2 hepatoma cell viability loss – plate reader, dry powder, cytotoxicity control, dose response (AID 651947). As to conditions: ATP luminescence (CellTiter-Glo), 48 h, active compounds read low; at 26 µM unless noted.
In the case of `Clc1ccccc1-c1nnc(SCc2ccccc2)o1`, the max activity was -37.6% [at 6 µM]. Take `O=C(Cc1ccccc1)c1nnc(-c2ccccc2)o1`: the max activity is -24.7% [at 0.8 µM]. Then `FC(F)(F)Oc1cccc(CSc2nnc(-c3ccccc3)o2)c1`, with 19.6% [at 0.38 µM]; and `Cc1ccc(CSc2nnc(-c3ccccc3)o2)cc1`, with 15.4% [at 3 µM]; and `Clc1ccc(CSc2nnc(-c3ccccc3)o2)cc1`, with -22.7% [at 0.8 µM]. With `FC(F)(F)Oc1ccccc1CSc1nnc(-c2ccccc2)o1`, the max activity is -50.7% [at 1.6 µM]. For the molecule `c1ccc(-c2nnc(SC3CCCCC3)o2)cc1`, the max activity was -38.4%. In the case of `FC1(F)CCN(CCSc2nnc(-c3ccccc3)o2)CC1`, the max activity was -22.5% [at 1.6 µM]. Take `Cc1cccc(CSc2nnc(-c3ccc(Cl)cc3)o2)n1`: the max activity is 26% [at 0.38 µM]. Consider `Cc1cccc(-c2nnc(SCc3ccccc3)o2)c1`, for which the max activity is -20.2% [at 0.38 µM]. Turning to `c1ccc(CCc2nnc(-c3ccccc3)o2)cc1`, the max activity was 27.6%. With `c1ccc(CSc2nnc(-c3ccc(-c4ccccc4)cc3)o2)cc1`, the max activity is 15.5%. `c1ccc(-n2cc(CSc3nnc(C4CCC4)o3)nn2)cc1`: the max activity is -30.4% [at 12 µM]. With `N#Cc1ccc(CSc2nnc(-c3ccccc3)o2)cc1`, the max activity is -47.6% [at 3 µM]. For the molecule `c1ccc(CSc2nnc(-c3cc4ccccc4o3)o2)cc1`, the max activity is 34.2% [at 6 µM]. As for `FC1(F)CN(CCSc2nnc(-c3ccccc3)o2)C1`, the max activity was -36.2% [at 0.8 µM].

On to `Clc1ccc(-c2nnc(SCc3cn(-c4ccccc4)nn3)o2)cc1`, for which the max activity is -13% [at 3 µM]. For the molecule `Fc1ccc(Cn2cc(CSc3nnc(C4CCCC4)o3)nn2)cc1`, the max activity is -18.5% [at 6 µM]. With `c1ccc(-c2nnc(SCCC3OCCCO3)o2)cc1`, the max activity was 12.9% [at 0.8 µM]. Then `c1ccc(-n2cc(CSc3nnc(C4CCCC4)o3)nn2)cc1`, with 20.3% [at 0.38 µM]; and `c1ccc(CSc2nnc(C3CCCCC3)o2)cc1`, with 16.5% [at 3 µM]; and `FC(F)(F)CNCCSc1nnc(-c2ccccc2)o1`, with -10% [at 12 µM]. Then `CCSc1nnc(-c2ccccc2)o1`, with 23.2% [at 12 µM]; and `c1ccc(-c2nnc(SCCN3CCN(c4ccccc4)CC3)o2)cc1`, with -48.3% [at 12 µM].

As to `FC(F)(F)c1cccc(-c2nnc(SCc3ccccc3)o2)c1`, the max activity is 20.7% [at 12 µM].

In the case of `c1ccc(CSc2nnc(-c3ccncc3)o2)nc1`, the max activity is -29.6% [at 6 µM]. Regarding `c1ccc(-c2ccc(CSc3nnc(-c4ccccc4)o3)cc2)cc1`, the max activity was -30.5% [at 0.38 µM]. As for `[O-][n+]1ccccc1CSc1nnc(-c2ccccc2)o1`, the max activity was -47.8% [at 1.6 µM]. Take `c1ccc(-c2nnc(SCCN3CCCC3)o2)cc1`: the max activity is -61.1% [at 0.8 µM]. Consider `c1ccc(COc2nnc(-c3ccccc3)o2)cc1`, for which the max activity is -50.7% [at 1.6 µM]. For `Fc1cccc(-c2nnc(SCc3ccccn3)o2)c1`, the max activity was 26.1% [at 12 µM]. Then `CN(C)CCSc1nnc(-c2ccccc2)o1`, with -18.8% [at 0.195 µM]; and `COc1cccc(-c2nnc(SCc3ccccn3)o2)c1`, with 26.5% [at 1.6 µM]; and `c1ccc(-c2nnc(SCC3CC3)o2)cc1`, with 18.8% [at 0.38 µM]. Consider `CS(=O)(=O)c1ccc(-c2nnc(SCc3ccccc3)o2)cc1`, for which the max activity was -40.3%. Consider `COc1ccc(-c2nnc(SCc3ccc(Cl)cc3)o2)cc1`, for which the max activity is -16.2% [at 0.38 µM].

The values above are taken from PubChem BioAssay AID651947 (Broad Institute, 2012).
